# According to PubChem BioAssay AID1628 (Sanford-Burnham Center for Chemical Genomics, 2009):
# The whole screen tested about 190,000 compounds, of which about 930 (0.49%) were called active.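 How the source made its calls: active means z-score of insulin promoter reporter brightness in nuclei below -3 at 5 µM, with at least 500 cells counted; inconclusive means wells with under 500 cells, flagged as toxic or sparse; inactive means the rest.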 This is one part of the list. Results with a measured potency or affinity are listed apart.
# Assay: decrease of insulin promoter-GFP reporter – imaging, high-content screening, mouse beta cells (AID 1628)
# Conditions: MIN6 insulin promoter GFP reporter, at 5 µM, stronger effect = lower value
row,SMILES,z-score
1,COc1ccc2c(c1)oc(=O)c1ccccc12,-0.04 (inactive)
2,N#Cc1ccc(-c2ccc(Cl)cc2)nc1SCC(=O)c1cccc(Cl)c1,6.91 (inactive)
3,COc1ccc(CCNc2ncnc3cc(OC)c(OC)cc23)cc1OC,-3.22 (active)
4,Cc1n[nH]c(C)c1S(=O)(=O)N1CCCC(C(=O)N2CCN(c3ccc(Cl)cc3)CC2)C1 (stereo not drawn),-3.2 (active)
5,Cn1nc(CC(=O)Nc2cccc3ncccc23)c2ccccc2c1=O,-4.57 (active)
6,C=CCn1c(-c2oc3nc(-c4ccccc4)cc(-c4ccccc4)c3c2N)n[nH]c1=S,5.57 (inactive)
7,Cc1cc(N2CCCC2)ccc1/C=C1\NC(=S)N(C)C1=O,10.4 (inactive)
8,CCOc1cccc(-c2nnc3sc(-c4cc(OC)c(OC)c(OC)c4)nn23)c1,-3.61 (active)
9,Cc1ccc(/C=C/C(=O)O)cc1S(=O)(=O)NCCO,-4.14 (active)
10,COc1ccc(CNC(=O)CN2CCC(C(=O)c3ccc(OC)cc3)CC2)cc1,1.22 (inactive)
11,O=C(/C=C/c1ccc2ccccc2n1)c1cc(Br)ccc1O,4.36 (inactive)
12,Cc1nc2ccccn2c1P(=O)(N1CCCCC1)N1CCCCC1,0.76 (inactive)
13,N#C/C(=C/c1ccc(N2CCCCC2)o1)C(=O)Nc1ccc2ccccc2c1,12.9 (inactive)
14,CC(C)OC(=O)c1c2c(n3ccccc13)C(=O)c1ccccc1C2=O,11.7 (inactive)
15,O=C(c1cc([N+](=O)[O-])ccc1N1CCCC1)N1CCCC1,3.06 (inactive)
16,COc1ccc(-c2nnc(SCC(=O)N(Cc3ccccc3)C(C)(C)C)o2)cc1OC,-5.96 (active)
17,CCOCCCNc1nc2c(C)cccn2c(=O)c1/C=C1\SC(=S)N(C(C)CC)C1=O (stereo not drawn),17.6 (inactive)
18,C(=N\c1nc2ccccc2[nH]1)/c1cccs1,-1.35 (inactive)
19,CC(=O)Nc1ccc(N=Cc2c(O)c(C(=O)Nc3ccccc3)cc3ccccc23)cc1,3.59 (inactive)
20,COc1ccc2c(c1)sc1nc(-c3ccccc3)cn12,-7.22 (active)
21,O=C(Nc1nc2ccccc2n1CCN1CCOCC1)c1ccc(COc2ccccc2Br)o1,-3.48 (active)
22,CCOC(=O)c1sc2nc(CSc3ccccc3Cl)[nH]c(=O)c2c1C,1.87 (inactive)
23,COc1ccc(N2CCN(C(=O)C3CCC(Cn4c(=S)[nH]c5ccccc5c4=O)CC3)CC2)cc1 (stereo not drawn),-3.35 (active)
24,Cc1ccc(-c2cc(N)n(-c3ccccc3)n2)cc1,5.28 (inactive)

row,SMILES,z-score
1,C#CC(C)(C)NC(=O)CSc1nc2c(c(=O)n(C)c(=O)n2C)n1CCCC,-7.25 (active)
2,CCC(C)(C)n1nnnc1CN(Cc1ccco1)Cc1cc2cc3c(cc2[nH]c1=O)OCO3,-2.22 (inactive)
3,COc1ccc(NC(=O)CCC(=O)OCc2ccc(Br)cc2)cc1,-5.13 (active)
4,O=[N+]([O-])c1ccc(N/N=C/c2sc(N3CCOCC3)nc2-c2ccccc2)c(S(=O)(=O)Nc2ccccc2Cl)c1,13.1 (inactive)
5,CCN1/C(=C/C(C)=C/c2sc3ccccc3[n+]2CC)Sc2ccccc21,-3.52 (active)
6,CCOCCCNc1nc2c(C)cccn2c(=O)c1/C=C1\SC(=S)N(CC(C)C)C1=O,4.38 (inactive)
7,CC(=O)Nc1ccc2nc(NC(=O)COc3cccc(C)c3)sc2c1,1.98 (inactive)
8,CCOC(=O)C1=C(C)NC(=O)CC1c1cc2c(cc1[N+](=O)[O-])OCO2 (stereo not drawn),3.01 (inactive)
9,CS(=O)c1nc(-c2ccc(Br)cc2)cc(-c2ccccc2)c1C#N (stereo not drawn),-4.24 (active)
10,CCOc1ccc2c(c1)C(C)=CC(C)(C)N2S(=O)(=O)c1ccc(C)cc1,-3.31 (active)
11,O=C(COc1ccc(S(=O)(=O)NCc2ccccc2)cc1Cl)N1CCOCC1,-4.71 (active)
12,CCC(=O)N1CCN(c2ccccc2NC(=O)COc2cc(C)ccc2C(C)C)CC1,-3.26 (active)
13,CCCN1C(=O)/C(=C\C=C2\N(CC)c3ccccc3C2(C)C)SC1=S,17.2 (inactive)
14,COc1ccc(CCNC(=S)Nc2ccc(C)cc2C)cc1,-3.98 (active)
15,CCOC(=O)C(C)S(=O)(=O)c1ccc(C(F)(F)F)cn1 (stereo not drawn),-4.01 (active)
16,CC(Cc1cccs1)NC(=O)Nc1ccccc1 (stereo not drawn),-4.74 (active)
17,CC(=Nc1ccc(C)cc1C)c1sc2ccccc2c1O,3.96 (inactive)
18,COC(=O)CSc1nc2ncc(Cl)cc2[nH]1,-4.43 (active)
19,Cc1ccc(N2CCN(C3=NC(=O)/C(=C\c4cccs4)S3)CC2)cc1,-4.27 (active)
20,COC(=O)c1cn(NC(=O)/C=C/c2cc(OC)ccc2OC)c(=O)c2ccccc12,-3.15 (active)
21,N#Cc1cccc(NC(=O)COC(=O)CCc2nc3ccccc3c(=O)[nH]2)c1,1.59 (inactive)
22,Cc1cccc2cc3c(N)c(C(=O)N4CCc5ccccc54)sc3nc12,4.42 (inactive)
23,CCCCn1nc(-c2ccccc2)c2nc3ccccc3nc21,3.11 (inactive)
24,CCN1CCc2c(sc(NC(=S)NC(=O)c3ccc(Cl)cc3)c2C(N)=O)C1,3.92 (inactive)

row,SMILES,z-score
1,Cc1ccc(-c2noc(CSc3nnnn3-c3ccccc3)n2)cc1,2.35 (inactive)
2,COc1cc2cccc(OC)c(=O)c2c(OC)c1OC,0.56 (inactive)
3,O=C1c2cccc3c(N4CCCCC4)ccc(c23)C(=O)N1c1ccccc1O,4.51 (inactive)
4,COc1ccc(C(=O)Nc2ccc3nc(C)sc3c2)cc1OC,1.51 (inactive)
5,Cc1cccc2c(C(=O)N3CCN(C(=O)c4ccco4)CC3)cc(-c3cccc(Br)c3)nc12,-4.53 (active)
6,NC(=NCc1ccc2c(c1)OCO2)NC(=O)c1ccccc1,-3.43 (active)
7,O=S(=O)(c1ccc(Br)cc1)N1CCN(c2cc(-c3ccccc3)nc3ncnn23)CC1,-6.61 (active)
8,CCOC(=O)C1=C(c2ccccc2)NC(N)=NC1c1ccc(OCc2ccc(Cl)cc2)c(OC)c1 (stereo not drawn),-3.43 (active)
9,NC(CO)C(O)c1ccc([N+](=O)[O-])cc1 (stereo not drawn),-0.09 (inactive)
10,NC(=O)c1ccc(N2CCN(c3ccc(O)cc3)CC2)c([N+](=O)[O-])c1,-3.43 (active)
11,Cc1nc2ncnn2c(N2CCCC(C(=O)Nc3ccc4c(c3)CCC4)C2)c1C (stereo not drawn),-5.29 (active)
12,O=C(CSc1ncn[nH]1)NCc1ccccc1,5.42 (inactive)
13,COc1ccccc1NC(=O)CSc1nc2c(sc3ccccc32)c(=O)n1CCN(C)C,2.23 (inactive)
14,Cc1cc(-c2cccs2)c2c(N)c(C(=O)c3ccc4c(c3)OCO4)sc2n1,4.7 (inactive)
15,COc1ccc(C(=O)Nn2cnnc2)cc1OC,4.36 (inactive)
16,COCCN1C(=O)/C(=C/c2ccc(N3CCCC3)cc2)SC1=S,16.8 (inactive)
17,CCNc1c2c3c(cccc3n(C)c1=O)C(=O)c1ccccc1-2,15.6 (inactive)
18,O=c1[nH]c(-c2ccccn2)nc2sc(-c3ccccc3)cc12,-6.56 (active)
19,O=[N+]([O-])c1ccc(C2=NN(c3ccccc3)C(c3ccco3)C2)cc1 (stereo not drawn),16.5 (inactive)
20,Cc1cc(C)c(C#N)c(SCC2COc3ccccc3O2)n1 (stereo not drawn),3.48 (inactive)
21,OC(COc1ccc2c(c1)CCC2)Cn1cnc2ccccc21 (stereo not drawn),-4.14 (active)
22,COc1ccc(NC(=O)C2CCN(Cc3cnn(-c4ccccc4)c3-n3cccc3)CC2)cc1OC,-4.57 (active)
23,CC1(C#CC[N+]2(C)CCCCC2)CCC2C(O1)c1ccccc1OC2(C)C (stereo not drawn),3.38 (inactive)
24,CC(=O)Nc1sc(/C(C#N)=C\c2cccc(Cl)c2)nc1-c1ccc(C)cc1,15.6 (inactive)

row,SMILES,z-score
1,COc1ccc(C2C(=O)c3ccccc3C2=O)cc1OC,3.02 (inactive)
2,O=C(CCl)Nc1cccc2ncccc12,4.01 (inactive)
3,CCN1CCc2c(sc(NC(=O)Nc3ccc(Cl)c(Cl)c3)c2C(N)=O)C1,16 (inactive)
4,CCN(CC)S(=O)(=O)c1cccc(S(=O)(=O)c2cccc(S(=O)(=O)N(CC)CC)c2)c1,-4.75 (active)
5,CCOC(=O)C1=C(C)NC(=O)NC1c1ccc(N2CCC(c3ccccc3)=N2)cc1 (stereo not drawn),4.29 (inactive)
6,CC(C)OC(=O)CN1C(=O)S/C(=C/c2ccc(N3CCCCC3)o2)C1=O,6.58 (inactive)
7,C1=C(N2CCOCC2)/C(=C/c2nc3ccccc3[nH]2)CC1,3.43 (inactive)
8,COc1ccc(/C=C2/SC(=O)N(CCNC(=O)C3CCCN3C(=O)c3cccs3)C2=O)cc1 (stereo not drawn),-4.56 (active)
9,COc1ccc(N=C2NC(=O)S/C2=C\c2ccc(N(C)C)cc2)cc1,3.4 (inactive)
10,CCCOc1ccc(Cn2cnc3ccccc32)cc1,-5.58 (active)
11,COc1ccc(S(=O)(=O)N2CCN(c3ncnc4c(-c5ccccc5)nsc34)CC2)cc1,-3.2 (active)
12,CC1=NNC(=O)C1CCC(=O)N/N=C/c1ccc(C)cc1 (stereo not drawn),3.3 (inactive)
13,CC(=O)C(=Cc1cn(-c2ccccc2)nc1-c1ccccc1)C(C)=O,3.2 (inactive)
14,Oc1ccc(/C=N/Nc2nc(-c3ccccc3F)nc3ccccc23)c(O)c1,3.69 (inactive)
15,CCN1C(=O)/C(=C/C=C2\N(CC)c3cc(S(=O)(=O)N(C)C)ccc3N2c2ccccc2)SC1=S,13.2 (inactive)
16,O=C(OCCN1C(=O)c2cccc3c(N4CCOCC4)ccc(c23)C1=O)c1ccc(Cl)cc1Cl,3.13 (inactive)
17,CCOC(=O)c1nnn(-c2nonc2N)c1CN1CCCCCC1,0.52 (inactive)
18,Cc1ccc(C(=O)Nc2ccccc2C(=O)NCc2ccco2)cc1S(=O)(=O)N1CCCCC1,-3.27 (active)
19,CCc1cc2c(=O)n(Cc3ccco3)c(SCC(=O)N3CCCc4ccccc43)nc2s1,-3.14 (active)
20,COc1ccccc1-n1c(N)cc(=O)nc1SCC(=O)Nc1cc(C)on1,2.37 (inactive)
21,Cc1cc(C2C(C#N)=C(N)Oc3n[nH]c(C)c32)c(C)s1 (stereo not drawn),3.37 (inactive)
